Vaccinia Venus = vaccinia inhibition (Venus reporter); Vaccinia virus Venus reporter expression, fluorescence; Potency, µM (highest dose often 36.5 µM), inactives show top-dose activity change, negative = inhibition, actives largely listed as inhibitors; 330,000 tested, 0.46% active; AID 720580; calls by dose curve; tested in A549 cells; note: nearly all actives have a fitted effect of over 30% in size
VACV mCherry inh = vaccinia inhibition (mCherry reporter). Vaccinia virus mCherry reporter infection, fluorescence. Potency, µM (highest dose often 36.5 µM), for inactives: at the highest dose activity change, negative = inhibition, actives largely listed as inhibitors. 310,000 tested, 0.63% active; calls by dose curve; tested in A549 cells; note: nearly all actives have a fitted effect of over 35% in size
AmpC inh no detg = blocks E. coli AmpC beta-lactamase in detergent-free assay; Potency, µM (doses to about 57.1 µM), for the others: top-dose activity change, negative = inhibition, actives largely listed as inhibitors; 330,000 tested, 0.52% active; AmpC nitrocefin hydrolysis, absorbance 480 nm, 0.0001% Triton; AID 485341;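 note: plate controls were no compound for no effect and no enzyme for full effect; nearly all actives have a fitted effect of over 20% in size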
Target sequence (P00811 whole entry, looked up): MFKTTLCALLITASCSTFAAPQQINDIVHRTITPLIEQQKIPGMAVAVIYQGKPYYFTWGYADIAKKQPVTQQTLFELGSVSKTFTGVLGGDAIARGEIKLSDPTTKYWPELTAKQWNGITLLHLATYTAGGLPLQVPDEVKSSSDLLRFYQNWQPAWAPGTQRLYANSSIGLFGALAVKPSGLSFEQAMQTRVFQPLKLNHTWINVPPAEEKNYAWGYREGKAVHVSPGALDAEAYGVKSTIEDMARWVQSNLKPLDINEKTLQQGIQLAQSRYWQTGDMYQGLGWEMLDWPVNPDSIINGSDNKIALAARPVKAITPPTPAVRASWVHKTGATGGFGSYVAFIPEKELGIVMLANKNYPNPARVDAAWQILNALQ
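AmpC (5.3 nM in the dispensed reagent) in 20 mM phosphate pH 7.0 with 0.01% (detergent screen) or 0.0001% Triton X-100 was preincubated with compounds for 15 min at room temperature. Nitrocefin was then added from an 800 uM solution, and hydrolysis was followed at 480 nm.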
AmpC inh detg = blocks E. coli AmpC beta-lactamase in detergent assay. Potency, µM (doses to about 114 µM), for inactives: at the highest dose activity change, negative = inhibition, most hits filed as inhibitors. 370,000 tested, 0.041% active. AmpC hydrolysis of nitrocefin, absorbance 480 nm, 0.01% Triton;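 note: 0% = no-compound wells and -100% = no-enzyme wells; nearly all actives have a fitted effect of over 25% in size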
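AmpC (5.3 nM in the dispensed reagent) in 20 mM phosphate pH 7.0 with 0.01% (detergent screen) or 0.0001% Triton X-100 was preincubated with compounds for 15 min at room temperature. Nitrocefin was then added from an 800 uM solution, and hydrolysis was followed at 480 nm.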
Active calls of the source: *; i = inactive; ? = inconclusive; / = no result given; ! = a repeat was not active; [ ] = another dose, or the depositor's remark. Rows were chosen to be rich in hits. Some 1.1% of all compounds tested hit in one or more screens of this group. Unless noted, calls come from the whole dose curve; as a rule, active = well fitted curve in the direction sought with a large enough effect; inconclusive = small, poorly fitted or top-dose-only effect, or another doubt; inactive = no such curve, though single readings can be large; an effect the other way counts as inactive or inconclusive. Unless noted, % is set by controls: 0 for no effect and ±100 for the full control effect; potency is the fitted concentration of half-maximal effect.

SMILES	Vaccinia Venus	VACV mCherry inh	AmpC inh no detg	AmpC inh detg
C[C@H]1O[C@@H](O[C@H]2[C@@H](O)C[C@@H](O[C@H]3[C@@H](O)C[C@H](O[C@H]4CC[C@@]5(C)[C@H](CC[C@@H]6[C@@H]5CC[C@]5(C)[C@@H](C7=CC(=O)OC7)CC[C@]65O)C4)O[C@@H]3C)O[C@@H]2C)C[C@H](O)[C@@H]1O	0.0251µM*	12.6µM*	/	/
COc1cccc(/C=C/C(=O)c2ccc3c(c2)OCO3)c1OC	?	12.6µM*	-6.1%	4.4%
O=C(CNc1ccccc1)N/N=C/c1cc([N+](=O)[O-])ccc1N1CCCC1	-1.9%	/	7.94µM*	-0.3%
Cc1cc(=O)[nH]c(NN=Cc2cc(Br)ccc2O)n1	?	2µM*	/	/
N#Cc1c(SCc2ccccc2)sc(C(=O)c2ccccc2)c1N	-15.3%	/	-24.6%	-0.1%
COCCN(C(=O)COC(=O)/C=C/c1ccc(C(F)(F)F)cc1)c1c(N)n(Cc2ccccc2)c(=O)[nH]c1=O	?	12.6µM*	8.7%	-8.8%
CC(NC(=O)C1CCCN(S(=O)(=O)c2cccs2)C1)c1ccccc1 (stereo not drawn)	-11.1%	i	3.16µM*	-2.7%
Nc1c(Cl)cc(C=O)cc1Cl	-1.8%	-10.5%	/	/
NC(=S)N/N=C1\CC(n2nnnc2-c2ccccc2)C2COC1O2 (stereo not drawn)	/	/	3.9%	2.4%
Cc1cc(O)c(C(=O)/C=C/c2ccc(Cl)cc2)c(=O)o1	7.4%	-8.0%	25.1µM*	-1.1%
Cc1ccc(S(=O)(=O)NC(=O)Nc2nnc(C3CC3)s2)cc1	/	/	4.47µM*	1.5%
C[C@@H]1[C@H](c2ccccc2)OCCS(=O)(=O)N1Cc1cccc(Cl)c1	-11.1%	i	/	/
CN1CCN(c2ccc(S(=O)(=O)N3CCCCC3)cc2NC(=O)/C=C/c2ccc(OC(F)F)cc2)CC1	12.6µM*	?	?	?
CCN1CCCC1CNC(=O)c1cnn(-c2nccc(-c3ccccc3F)n2)c1C (stereo not drawn)	4.9%	-3.1%	/	/
CCN(CC)c1ccc(/C=N/Nc2ccc(C)cc2)c(O)c1	-0.8%	-19.5%	-40.2%	1.9%
Cc1cc(O)cc(O)c1/C=N/NC(=O)c1ccc2c(c1)OCCO2	?	2µM*	/	/
Cc1cccc(Nc2nc(NCc3ccco3)c3ccccc3n2)c1	12.6µM*	?	-28.6%	-5.2%
O=C(c1cnn(-c2nccc(-c3ccccc3F)n2)c1C1CC1)N1CCCCC1c1cccnc1 (stereo not drawn)	-27.9%	?	/	/
O=C(Nc1nc2ccc(F)cc2s1)c1ccc([N+](=O)[O-])o1	10µM*	?	/	/
COc1ccc2c3c(c(=O)oc2c1)C1O[C@](c2ccsc2)(Cc2cc(C#N)ccc21)O3	/	/	5.01µM*	?
COc1ccc(CN2CCCC(Cn3cc(C(=O)N4CCCC4)nn3)C2)c(O)c1 (stereo not drawn)	-9.5%	-9.6%	/	/
O=C(CSc1ccc2nnc(-c3ccc(Cl)cc3)n2n1)N1CCc2ccccc21	?	-11.6%	6.31µM*	-15.7%
Cc1sc2ncnc(Sc3nnnn3-c3ccccc3)c2c1C	?	11.2µM*!	-13.9%	?
Cc1nc(CC(=O)NCC2Cc3cc(F)cc(-c4ccc(F)c(C)c4)c3O2)cs1 (stereo not drawn)	-3.5%	-10.3%	/	/
Nc1nc(SCc2ccc(Cl)cc2Cl)nc2nc3c(cc12)CCCC3	?	?	15.8µM*	-3.8%
SMILES	Vaccinia Venus	VACV mCherry inh	AmpC inh no detg	AmpC inh detg
COc1cc([C@@H]2c3cc4c(cc3[C@@H](O)[C@H]3COC(=O)[C@H]23)OCO4)cc(OC)c1O	?	11.2µM*	/	/
Nc1ccn([C@@H]2O[C@H](CO)[C@@H](O)C2O)c(=O)n1 (stereo partly drawn)	-26.8%	0.447µM*	-16.2%	-5.7%
Cc1ccc2nc(-c3ccc(C)o3)c(Nc3ccc(Cl)cc3)n2c1	-1.4%	-7.9%	/	/
CCN1CCN(CCCNC(=O)c2ccc3c(Cl)c4c(nc3c2)CCCC4)CC1	12.6µM*	?	137.6%	?
Cc1ccc(NC(=O)CSc2nc(NS(=O)(=O)c3ccccc3)cc(=O)[nH]2)cc1	-7.5%	-13.7%	-23.8%	-3.7%
O=C(C[n+]1cccc(Br)c1)c1cc(Cl)ccc1Cl	-6.7%	-12.0%	/	/
CCC(C)Sc1ccc(-c2nc3ccc(C)cn3c2NC2CCCCC2)cc1 (stereo not drawn)	?	8.91µM*	-9.2%	?
CC(=O)Nc1nc(C)c(-c2csc(Nc3cccc([N+](=O)[O-])c3)n2)s1	?	5.01µM*	-54.1%	-3.6%
Cc1cc(N/N=C/c2ccccc2)nc(NCc2ccccc2)n1	?	10µM*	-20.5%	-6.5%
O=C(NCCCN1CCCCCC1)c1ccc2c(Cl)c3c(nc2c1)CCCC3	?	i	120.1%	8.8%
Clc1ccc(-c2csc3ncnc(Sc4nnnn4-c4ccccc4)c23)cc1	?	10µM*	/	/
Cc1cnc(CNC(=O)c2c3n(c(C)cc2=O)-c2ccccc2SC(c2ccsc2)C3)cn1 (stereo not drawn)	-10.4%	-11.7%	/	/
O=c1[nH][nH]c2cc(=O)n(-c3cccc(C(F)(F)F)c3)nc12	/	/	20µM*	2.3%
COc1ccc(/C=N/Nc2cc(C)nc3ccc(Br)cc23)cc1	-29.8%	?	5.6%	-0.9%
O=C(Cc1ccc(S(=O)(=O)N2CCCC2)s1)Nc1nc2c(s1)CCCC2	/	/	14.1µM*	?
C[C@@H]1O[C@@H](O[C@@H]2C(=O)c3c(O)cc(O)cc3O[C@H]2c2ccc(O)c(O)c2)[C@H](O)[C@H](O)[C@H]1O	3.1%	-11.8%	-7.0%	-1.2%
Cc1cc2c(c(=O)o1)C1O[C@](c3ccsc3)(Cc3cc(C#N)ccc31)O2	/	/	-49.9%[11.4 µM]	?
O=C(C[n+]1cccc(Br)c1)c1cccc([N+](=O)[O-])c1	2.3%	-6.7%	/	/
COc1cc2ncnc(NCc3ccc(C)cc3)c2cc1OC	-14.6%	-12.4%	82.7%	-0.8%
C=C[C@H]1CN2CCC1C[C@@H]2C(O)c1ccnc2ccc(OC)cc12 (stereo partly drawn)	-20.0%	-0.7%	/	/
CCc1ccc2nc(N=C(N)N)nc(C)c2c1	?	?	-33.1%	4.1%
COc1c(C)oc2cc(O)ccc2c1=O	-11.5%	-4.8%	-12.9%	0.5%
COc1ccc2c(c1)CCc1cnc(-n3ncc(C(=O)N(C)CC4CCCN(C)C4)c3C)nc1-2 (stereo not drawn)	-8.0%	-7.8%	/	/
CC(C)[C@H]1COCCS(=O)(=O)N1Cc1cccc([N+](=O)[O-])c1	28.2µM*	?	/	/
CCC1C(=O)NCCN1Cc1ccc2c(c1)CN(Cc1ccc(F)c(OC)c1)CCO2 (stereo not drawn)	5.2%	-8.1%	/	/
C/C(CC1CC(COCC(C)C)OC1=O)=N\NC(N)=S (stereo not drawn)	?	-16.2%	-17.1%	-14.6%
Cc1cc(O)cc2c1C1CCC3(C)C(O)CCC3C1C=C2 (stereo not drawn)	?	4.47µM*	/	/
Cc1ccc(C(=O)NNC(=O)c2cc3ccccc3cc2O)cc1	?	-25.4%	28.2µM*	-14.8%
